We go through 14 compounds from PubChem BioAssay (NCI).

Compounds without any hit were thinned out: in the full panel of roughly 83,000, 20% have a hit.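 Compound tested at a single concentration for 48 hours in 96-well plates; a percent growth value below 10 was scored as active.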 A number with no mark means an inactive call. The source made the active and inactive calls.

Some test systems named below: HCT-15 colon; HT29 colon; SNB-75 CNS; SNB-19 CNS; U251 CNS; PC-3 prostate; SK-MEL-5 melanoma; UACC-62 melanoma; LOX IMVI melanoma; SK-MEL-28 melanoma.
What all share (test): NCI-60 one-dose screen, 48 h (100 = growth as untreated, 0 = no growth, -100 = all killed)
Holding throughout (conditions): 10 µM

With `CC(=O)[C@H]1CC[C@H]2[C@@H]3CC[C@@H]4CC=C(C=O)C[C@]4(C)[C@H]3CC[C@]12C`, the growth with HCT-15 colon is 96.7%; with HT29 colon, 90.7%; with SNB-75 CNS, 80.5%; in the assay on SNB-19 CNS, 97.8%; with U251 CNS, 88.5%; with PC-3 prostate it was 78.5%. The growth with SK-MEL-5 melanoma was 90.3%; in the assay with UACC-62 melanoma, 79.1%; with LOX IMVI melanoma it was 93.7%; in the assay with SK-MEL-28 melanoma, 93.9%.
`O=C(NCCc1nccs1)c1cnc2c(S)cccc2c1`: the growth in the assay with HCT-15 colon is 17.6%; in the assay with HT29 colon, 20.4%; with SNB-75 CNS, 44.1%; in the assay on SNB-19 CNS, 28.5%; with U251 CNS, 12.8%; in the assay on PC-3 prostate, 34.2%. Further, the growth was -22.1% (active) in the assay on SK-MEL-5 melanoma, -6.53% (active) in the assay on UACC-62 melanoma, 2.38% (active) with LOX IMVI melanoma and 30.5% with SK-MEL-28 melanoma.
On to `COc1cccc2c1O/C(=C\c1ccc([N+](=O)[O-])s1)C2=O`, for which the growth in the assay on HCT-15 colon is 8.57% (active); with HT29 colon, 77.3%; in the assay with SNB-75 CNS, 81.5%; in the assay on SNB-19 CNS it was 86.6%; in the assay with U251 CNS it was 45.2%; in the assay with PC-3 prostate, 32.9%. Besides, the growth with SK-MEL-5 melanoma was 73.7%; in the assay on UACC-62 melanoma, 35.9%; with LOX IMVI melanoma, 40.6%; with SK-MEL-28 melanoma it was 78.4%.
In the case of `COc1ccc2c(=O)cc(C(Cl)(Cl)Cl)oc2c1`, the growth with HCT-15 colon is 5.59% (active); with HT29 colon it was -41.8% (active); with SNB-75 CNS it was -78.3% (active); in the assay on SNB-19 CNS, 1.99% (active); in the assay on U251 CNS, -0.183% (active); in the assay with PC-3 prostate, -37% (active). In addition, the growth in the assay on SK-MEL-5 melanoma is -91.9% (active); in the assay with UACC-62 melanoma it was -73.2% (active); in the assay with LOX IMVI melanoma, -15.5% (active); in the assay with SK-MEL-28 melanoma, -82.7% (active).
As for `c1ccc(OCCC[P+](c2ccccc2)(c2ccccc2)c2ccccc2)cc1`, the growth with HCT-15 colon is 84.7%; in the assay with HT29 colon, 4.29% (active); in the assay on SNB-75 CNS, -5.17% (active); with SNB-19 CNS, 12.7%; in the assay on U251 CNS, 8.33% (active); in the assay with PC-3 prostate, -0.485% (active). Further, the growth in the assay on SK-MEL-5 melanoma was -69.2% (active); in the assay with UACC-62 melanoma it was 14.6%; in the assay on LOX IMVI melanoma, 2.53% (active); with SK-MEL-28 melanoma it was 26%.
Turning to `CCCCCCCCCCN=C(c1ccc(N(C)C)cc1)c1ccc(N(C)C)cc1`, the growth in the assay with HCT-15 colon was 12.9%; in the assay with HT29 colon, 9.42% (active); in the assay with SNB-75 CNS, 33.1%; in the assay with SNB-19 CNS it was 31.8%; with U251 CNS it was 21.3%; in the assay on PC-3 prostate, 30.7%. Besides, the growth in the assay on SK-MEL-5 melanoma is 0.192% (active); in the assay with UACC-62 melanoma, 31.7%; in the assay on LOX IMVI melanoma, 42.1%; with SK-MEL-28 melanoma it was 59.7%.
Turning to `N#CC1C=Cc2c(ccc3ccccc23)N1C(=O)c1ccccc1` (stereo not given), the growth in the assay on HCT-15 colon is 20.6%; with HT29 colon, 8.15% (active); in the assay on SNB-75 CNS, 22%; in the assay on SNB-19 CNS, 43.3%; in the assay on U251 CNS, 24%; in the assay on PC-3 prostate, 32.6%. Also, the growth in the assay with SK-MEL-5 melanoma was 12.7%; in the assay on UACC-62 melanoma, 37.7%; with LOX IMVI melanoma it was 27.5%; with SK-MEL-28 melanoma, 48.9%.
For `O=C(Nc1ccc(CN2CCOCC2)cc1)c1ccc(-c2cc(Cl)ccc2Cl)o1`, the growth with HCT-15 colon is 17%; in the assay with HT29 colon, 2.85% (active); with SNB-75 CNS, 48%; with SNB-19 CNS, 54.7%; with U251 CNS, 32.4%; with PC-3 prostate, 41.4%. Also, the growth in the assay with SK-MEL-5 melanoma is 37.1%; in the assay with UACC-62 melanoma, -56.1% (active); in the assay on LOX IMVI melanoma, 4.07% (active); in the assay with SK-MEL-28 melanoma it was 41.4%.
With `O=C(COc1ccc(-c2nc3ccccc3[nH]2)cc1)N=Nc1c(O)[nH]c2ccccc12`, the growth with HCT-15 colon was 105%; in the assay with HT29 colon, 100%; in the assay with SNB-75 CNS it was 104%; in the assay with SNB-19 CNS, 93.4%; in the assay with U251 CNS it was 55.9%; with PC-3 prostate it was 86.5%. The growth was 102% in the assay with SK-MEL-5 melanoma, 96.2% with UACC-62 melanoma, 100% with LOX IMVI melanoma and 99.7% in the assay on SK-MEL-28 melanoma.
Regarding `CC(C)C[C@H](NC(=O)Cn1ccc2ccccc2c1=O)B(O)O`, the growth in the assay with HCT-15 colon is 57.9%; in the assay with HT29 colon, 44.7%; with SNB-75 CNS, 96.8%; in the assay with SNB-19 CNS, 76.8%; in the assay with U251 CNS, 87.6%; in the assay on PC-3 prostate, 86.9%. The growth is 37.9% in the assay with SK-MEL-5 melanoma, 49.8% with UACC-62 melanoma, 50.6% in the assay with LOX IMVI melanoma and 48.7% in the assay on SK-MEL-28 melanoma.
As for `O=C(N/N=C\c1cc(Cl)ccc1O)c1ccncc1`, the growth in the assay on HCT-15 colon was 26.3%; in the assay on HT29 colon, 65.4%; with SNB-75 CNS it was 74.2%; in the assay with SNB-19 CNS, 62%; in the assay with U251 CNS, 43.9%; in the assay with PC-3 prostate it was 61%. For the same compound, the growth with SK-MEL-5 melanoma is 37%; in the assay on UACC-62 melanoma, 46.2%; with LOX IMVI melanoma it was 30.9%; in the assay with SK-MEL-28 melanoma, 64.5%.
Consider `COc1ccc(S(=O)(=O)Nc2ccc(OCc3nnc(-c4ccc(Cl)cc4)o3)c(F)c2)cc1`, for which the growth in the assay with HCT-15 colon was 65.5%; with HT29 colon, 83.7%; with SNB-75 CNS it was 67.1%; in the assay with SNB-19 CNS it was 65.8%; in the assay with U251 CNS, 68.4%; in the assay with PC-3 prostate it was 52.3%. Moreover, the growth in the assay on SK-MEL-5 melanoma is 15.7%; in the assay on UACC-62 melanoma, 42.4%; in the assay on LOX IMVI melanoma, 52.7%; in the assay with SK-MEL-28 melanoma it was 83.8%.
With `CCCc1c(C)nc2scc(-c3ccc(Cl)cc3)n2c1=O`, the growth is 101% with HCT-15 colon; 101% in the assay on HT29 colon; 97.9% in the assay with SNB-75 CNS; 105% in the assay on SNB-19 CNS; 97.2% in the assay with U251 CNS; 97.3% in the assay with PC-3 prostate. In addition, the growth with SK-MEL-5 melanoma is 99.1%; with UACC-62 melanoma, 100%; in the assay on LOX IMVI melanoma, 95.8%; in the assay with SK-MEL-28 melanoma it was 112%.
As to `O=C1CC[C@@H](C(=O)N[C@H]2CSSC[C@@H](C(=O)N/C=C/c3ccc(O)cc3)NC(=O)[C@H](Cc3ccccc3)NC(=O)[C@@H]3CCCN3C(=O)[C@@H]3CCCN3C2=O)N1`, the growth in the assay on HCT-15 colon was 97%; with HT29 colon, 99.8%; with SNB-75 CNS it was 100%; in the assay with SNB-19 CNS, 94.4%; with U251 CNS, 96.2%; with PC-3 prostate, 87.3%. The growth was 97.5% in the assay on SK-MEL-5 melanoma, 99.7% in the assay with UACC-62 melanoma, 94.5% with LOX IMVI melanoma and 101% with SK-MEL-28 melanoma.
